Measurements as given in PubChem BioAssay (Tox21).
Records with an inconclusive call do not appear. The source made the active and inactive calls. Unless noted, calls come from the whole dose curve.

Key:
[1] = target: Gonadotropin-releasing hormone receptor (Homo sapiens) (UniProt P30968); test: Human gonadotropin-releasing hormone receptor (GnRHR) small molecule agonists, calcium flux assay in GnRHR-HEK293 cells (AID 1920063); note: nearly all actives have a fitted effect of over 35% in size
Summary of the method: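 Intracellular calcium rise is the read-out: engineered human GnRHR HEK293 cells, dye-loaded, are exposed to DMSO-dissolved compounds and fluorescence at Ex/Em 480/540 is tracked for 3 min.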

[2] = target: KiSS-1 receptor (Homo sapiens) (UniProt Q969F8); test: Human kisspeptin (KISS1R) small molecule agonists, calcium flux assay in KISS1R-HEK293 cells (AID 1920064; active = well fitted activation curve with a large enough effect in the repeat runs)
Sequence of KiSS-1 receptor (Homo sapiens) (Q969F8 whole entry, looked up): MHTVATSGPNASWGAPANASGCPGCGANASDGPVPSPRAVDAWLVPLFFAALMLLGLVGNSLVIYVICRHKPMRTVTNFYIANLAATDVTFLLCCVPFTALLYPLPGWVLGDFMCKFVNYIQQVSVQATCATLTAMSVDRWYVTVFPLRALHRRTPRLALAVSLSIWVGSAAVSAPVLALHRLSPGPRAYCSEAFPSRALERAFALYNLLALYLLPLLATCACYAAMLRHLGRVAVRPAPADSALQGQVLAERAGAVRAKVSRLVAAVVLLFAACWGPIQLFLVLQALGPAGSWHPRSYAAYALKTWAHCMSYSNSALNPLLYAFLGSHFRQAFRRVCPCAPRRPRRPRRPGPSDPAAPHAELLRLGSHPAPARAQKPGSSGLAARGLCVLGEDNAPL
Summary of the method: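 Concentration-response testing used 15 concentrations in triplicate on human KISS1R-expressing HEK293 cells. Calcium-dependent fluorescence (Ex/Em 480/540) was followed kinetically for 3 min after compound transfer.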

[3] = G protein-coupled receptor (GPCR) small molecule agonists, calcium flux assay: HEK293 wild type cell line counter screen (AID 1920065)
Summary of the method: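 Fluorescence intensity signals activation. After overnight (18 h) culture and a 1 h calcium dye load at 37 C, compounds are added by pin tool and the plate read at 480/540 nm for 3 min in 1 s steps.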

[4] = p53 small molecule agonists, cell-based qHTS assay with human liver microsomes (AID 1963577);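 note: p53 response element beta-lactamase reporter cells with liver microsomes plus NADPH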
Summary of the method: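 p53RE-bla cells; 5 h settle, 37 C/5% CO2; cpd + HLM 0.5 mg/mL + NADPH 0.5 mg/mL (final); 16 h 37 C; LiveBLAzer 2 h RT dark; fluorescence readout.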

[5] = p53 small molecule agonists, cell-based qHTS assay with rat liver microsomes (AID 1963578)
Summary of the method: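 Rat liver microsome activation: microsomes 0.5 mg/mL, NADPH 0.5 mg/mL final; p53RE-bla cells, 16 h 37 C; LiveBLAzer readout, 2 h RT dark.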

[6] = p53 small molecule agonists, cell-based qHTS assay with human liver microsomes: qHTS cell viability counter screen (AID 1963579); note: nearly all actives have a fitted effect of over 45% in size
Summary of the method: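 Luminescent CellTiter-Glo read-out, 30 min at room temperature, gauged cytotoxicity in p53RE-bla cells exposed 16 h at 37 C to DMSO-dissolved compounds with metabolic activation by human liver microsomes and NADPH, each 0.5 mg/mL final.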

[7] = p53 small molecule agonists, cell-based qHTS assay with rat liver microsomes: qHTS cell viability counter screen (AID 1963580); note: nearly all actives have a fitted effect of over 45% in size
Summary of the method: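 Luminescent ATP readout (CellTiter-Glo, 30 min at room temperature) reports viability of p53RE-bla HCT-116 cells after 16 h at 37 C with test compounds under metabolic activation by rat liver microsomes and NADPH at 0.5 mg/mL final each.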

[8] = p53 small molecule agonists, cell-based qHTS assay: qHTS cell viability counter screen (AID 1963581); note: nearly all actives have a fitted effect of over 45% in size
Summary of the method: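 Luminescence from CellTiter-Glo, reflecting ATP content, serves as the cytotoxicity measure; it is taken after the 2 h reporter substrate step in HCT-116 p53RE-bla cells dosed for 16 h at 37 C.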

[9] = target: 5-hydroxytryptamine receptor 2A (Homo sapiens) (UniProt P28223); test: 5-hydroxytryptamine receptor 2A (HTR2A) small molecule antagonists, cell-based qHTS assay (AID 1963586); note: nearly all actives have a fitted effect of over 45% in size
Sequence of 5-hydroxytryptamine receptor 2A (Homo sapiens) (P28223 whole entry, looked up): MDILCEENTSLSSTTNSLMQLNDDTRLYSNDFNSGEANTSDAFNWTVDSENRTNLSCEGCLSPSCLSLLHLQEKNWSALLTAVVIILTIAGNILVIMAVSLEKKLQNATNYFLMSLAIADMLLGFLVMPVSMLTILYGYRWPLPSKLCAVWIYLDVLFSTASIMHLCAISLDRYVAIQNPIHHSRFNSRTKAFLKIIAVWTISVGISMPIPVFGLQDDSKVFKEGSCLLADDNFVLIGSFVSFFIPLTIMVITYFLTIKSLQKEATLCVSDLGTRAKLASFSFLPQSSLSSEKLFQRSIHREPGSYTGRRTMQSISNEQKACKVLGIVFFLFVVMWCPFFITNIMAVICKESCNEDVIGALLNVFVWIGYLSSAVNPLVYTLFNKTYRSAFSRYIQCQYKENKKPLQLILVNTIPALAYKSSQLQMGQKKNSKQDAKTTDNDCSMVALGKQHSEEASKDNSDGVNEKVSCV
Summary of the method: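 CHO cells stably expressing human HTR2A were plated for 18 h at 37 C, then loaded with calcium dye for 1 h. Compounds were preincubated 5 min at room temperature before DOI (4 nM solution) was added. Kinetic fluorescence was read for 3 min.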

[10] = target: 5-hydroxytryptamine receptor 2A (Homo sapiens) (UniProt P28223); test: 5-hydroxytryptamine receptor 2A (HTR2A) small molecule agonists, cell-based qHTS assay (AID 1963587); note: nearly all actives have a fitted effect of over 30% in size
Summary of the method: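 HTR2A-CHO cells, plated 18 h at 37 C/5% CO2, dye-loaded 1 h at 37 C; compounds in DMSO added by pin tool (agonist mode). Intracellular calcium flux read as kinetic fluorescence on FDSS over 2 min at 1 s intervals.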

[11] = target: Muscarinic acetylcholine receptor M1 (Homo sapiens) (UniProt P11229); test: Cholinergic receptor muscarinic 1 (CHRM1) small molecule agonists, cell-based qHTS assay (AID 1963589); note: nearly all actives have a fitted effect of over 35% in size
Sequence of Muscarinic acetylcholine receptor M1 (Homo sapiens) (P11229 whole entry, looked up): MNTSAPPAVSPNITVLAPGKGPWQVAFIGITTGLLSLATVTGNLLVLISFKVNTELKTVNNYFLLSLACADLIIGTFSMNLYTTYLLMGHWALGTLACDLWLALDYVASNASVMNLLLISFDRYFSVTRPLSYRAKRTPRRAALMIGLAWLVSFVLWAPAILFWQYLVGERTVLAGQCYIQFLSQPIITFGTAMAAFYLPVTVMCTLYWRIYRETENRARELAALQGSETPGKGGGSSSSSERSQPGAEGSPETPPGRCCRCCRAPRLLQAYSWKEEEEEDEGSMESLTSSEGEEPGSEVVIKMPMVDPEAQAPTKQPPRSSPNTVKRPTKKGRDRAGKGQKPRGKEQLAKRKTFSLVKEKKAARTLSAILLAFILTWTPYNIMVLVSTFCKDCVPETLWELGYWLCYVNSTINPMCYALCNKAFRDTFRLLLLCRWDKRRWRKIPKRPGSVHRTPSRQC
Summary of the method: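 Fluorescent calcium dye reports M1 activation in stably transfected CHO cells. Compounds, 15 concentrations, added after 1 h dye loading at 37 C; kinetic reading at 1 sec intervals.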

[12] = cAMP Responsive Elements (CRE) small molecule agonists, cell-based qHTS assay (AID 1963590)
Summary of the method: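 Compound exposure lasted 3 h at 37 C/5% CO2 in CRE-bla HEK 293T cells grown in assay medium with 10% dialyzed FBS and 25 mM HEPES. Reporter signal came from LiveBLAzer B/G FRET substrate, 2 h, room temperature.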

[13] = target: Beta-2 adrenergic receptor (Homo sapiens) (UniProt P07550); test: Adrenergic beta2 receptor (ADRB2) small molecule antagonists, cell-based qHTS assay (AID 1963592); note: series mostly up to about 92 µM; nearly all actives have a fitted effect of over 50% in size
Sequence of Beta-2 adrenergic receptor (Homo sapiens) (P07550 whole entry, looked up): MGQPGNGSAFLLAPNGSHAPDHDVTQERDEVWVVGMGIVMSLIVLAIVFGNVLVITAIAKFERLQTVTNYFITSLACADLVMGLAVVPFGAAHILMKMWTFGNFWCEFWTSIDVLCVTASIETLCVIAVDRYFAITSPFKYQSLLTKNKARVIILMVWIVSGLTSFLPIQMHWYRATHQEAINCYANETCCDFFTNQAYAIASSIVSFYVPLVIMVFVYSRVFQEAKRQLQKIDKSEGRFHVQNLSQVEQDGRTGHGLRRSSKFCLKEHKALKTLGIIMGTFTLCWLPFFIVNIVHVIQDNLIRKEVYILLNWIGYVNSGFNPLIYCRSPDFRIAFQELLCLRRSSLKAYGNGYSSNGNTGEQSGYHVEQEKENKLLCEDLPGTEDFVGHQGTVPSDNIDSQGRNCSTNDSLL
Summary of the method: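 Assay format: CHO-ADRB2 cells, 18-20hr seeding at 37C/5% CO2, then compound plus 1nM isoproterenol agonist mix for 0.5hr RT. Homogeneous time-resolved fluorescence cAMP detection after 1hr, expressed as 665/615 nm ratio.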

[14] = target: D(2) dopamine receptor (Homo sapiens) (UniProt P14416); test: Dopamine D2 receptor (DRD2) small molecule agonists, cell-based qHTS assay (AID 1963594); note: nearly all actives have a fitted effect of over 35% in size
Sequence of D(2) dopamine receptor (Homo sapiens) (P14416 whole entry, looked up): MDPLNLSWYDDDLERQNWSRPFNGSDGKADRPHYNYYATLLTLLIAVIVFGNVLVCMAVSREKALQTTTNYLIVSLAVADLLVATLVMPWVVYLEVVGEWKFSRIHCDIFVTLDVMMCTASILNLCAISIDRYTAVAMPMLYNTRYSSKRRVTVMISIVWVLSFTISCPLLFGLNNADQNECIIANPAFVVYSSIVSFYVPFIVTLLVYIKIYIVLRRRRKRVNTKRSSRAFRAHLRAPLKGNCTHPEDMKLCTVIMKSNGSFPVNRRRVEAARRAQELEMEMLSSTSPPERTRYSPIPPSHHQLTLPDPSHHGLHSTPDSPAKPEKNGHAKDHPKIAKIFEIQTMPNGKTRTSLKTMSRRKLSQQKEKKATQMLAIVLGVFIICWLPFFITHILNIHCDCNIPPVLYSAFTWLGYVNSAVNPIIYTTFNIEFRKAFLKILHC
Summary of the method: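 HEK293 cells stably expressing DRD2 were cultured 24 h at 37 C, then given Ro20-1724 (0.1 mM final) and compounds for 10 min at room temperature. NKH477 (200nM) was then added for 30 min. cAMP was read by HTRF.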

[15] = target: D(2) dopamine receptor (Homo sapiens) (UniProt P14416); test: Dopamine D2 receptor (DRD2) small molecule antagonists, cell-based qHTS assay (AID 1963595; active = well fitted inhibition curve with a large enough effect in the signal ratio in the repeat runs, with a control signal flat; the % refers to the signal ratio)
Summary of the method: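 DRD2-HEK293; 0.1 mM Ro20-1724; cpd 10 min RT; NKH477 200 nM + quinpirole 12 nM, 30 min RT; HTRF cAMP (cAMP-d2/anti-cAMP cryptate), 665/620 nm ratio after 1 h.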

[16] = p53 small molecule agonists, cell-based qHTS assay (AID 1963582; active = well fitted activation curve with a large enough effect in the signal ratio in the repeat runs, not every such curve was filed as active; the % refers to the signal ratio; note: potency is the fitted concentration of half-maximal effect)
Summary of the method: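 After plating, p53RE-bla cells sat 5 h in the incubator; compounds or DMSO vehicle were pinned in; a 16 h incubation at 37 C followed; FRET substrate was added and, 2 h later at RT, fluorescence was measured.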

[17] = target: Muscarinic acetylcholine receptor M1 (Homo sapiens) (UniProt P11229); test: Cholinergic receptor muscarinic 1 (CHRM1) small molecule antagonists, cell-based qHTS assay (AID 1963588); note: nearly all actives have a fitted effect of over 40% in size; note: potency is the fitted concentration of half-maximal effect
Summary of the method: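 Compounds were tested at 15 concentrations in three independent runs. Dye-loaded CHRM1-CHO cells were exposed 5 min at room temperature before stimulation by acetylcholine added at 50nM. Intracellular calcium was read kinetically on FDSS for 3 min.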

[18] = cAMP Responsive Elements (CRE) small molecule antagonists, cell-based qHTS assay (AID 1963591; active = well fitted inhibition curve with a large enough effect in the signal ratio in the repeat runs, not every such curve was filed as active; the % refers to the signal ratio)
Summary of the method: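 Stimulation used NKH477 at a final 0.25 uM for 3 h in compound-treated CRE-bla HEK293T cells, seeded 18 h beforehand. Reporter activity was measured with LiveBLAzer B/G FRET substrate after 2 h at room temperature.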

[19] = target: Beta-2 adrenergic receptor (Homo sapiens) (UniProt P07550); test: Adrenergic beta2 receptor (ADRB2) small molecule agonists, cell-based qHTS assay (AID 1963593);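 note: CHO cells stably overexpressing human ADRB2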
Summary of the method: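 CHO cells stably over-expressing ADRB2 were plated overnight at 37C, then dosed with compounds plus a stimulation mix containing 100uM IBMX and 25uM Ro-20-1724 for 0.5hr at room temperature. cAMP was measured by HTRF competition, 1hr.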

Measured: Potency

Sequence of Gonadotropin-releasing hormone receptor (Homo sapiens) (P30968 whole entry, looked up): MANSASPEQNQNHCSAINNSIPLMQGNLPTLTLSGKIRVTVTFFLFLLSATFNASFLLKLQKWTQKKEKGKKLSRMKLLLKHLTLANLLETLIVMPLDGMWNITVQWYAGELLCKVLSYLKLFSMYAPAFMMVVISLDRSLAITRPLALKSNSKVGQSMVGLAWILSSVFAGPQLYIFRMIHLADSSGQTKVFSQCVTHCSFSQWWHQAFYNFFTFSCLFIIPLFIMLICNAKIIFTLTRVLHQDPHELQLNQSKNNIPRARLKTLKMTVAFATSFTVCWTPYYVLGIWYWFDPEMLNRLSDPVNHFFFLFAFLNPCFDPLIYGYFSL

O=S(=O)(c1ccc(Cl)cc1)c1cc(Cl)c(Cl)cc1Cl
inactive: [1] | [2] | [3] | [4] | [5] | [6] | [7] | [8] | [9] | [10] | [11] | [12] | [13] | [14] | [15]

CC1CC(CC2CCC(N)C(C)C2)CCC1N (stereo unspecified)
active: [17] 6.04 µM
inactive: [1] | [2] | [3] | [4] | [5] | [6] | [7] | [8] | [16] | [9] | [11] | [12] | [13] | [15]

Cc1ccc2c(c1N)C(=O)c1ccccc1C2=O
inactive: [1] | [2] | [4] | [5] | [6] | [7] | [8] | [16] | [9] | [10] | [17] | [11] | [18] | [13] | [19] | [14] | [15]

CN(C)c1ccc(C(=O)c2ccc(N(C)C)cc2)cc1
inactive: [1] | [2] | [3] | [4] | [5] | [7] | [9] | [10] | [17] | [11] | [18] | [13] | [14] | [15]
active: [16] 11.4 µM

C1CCC(NC2CCCCC2)CC1
inactive: [1] | [3] | [4] | [5] | [6] | [7] | [8] | [16] | [9] | [17] | [11] | [12] | [13] | [19] | [14] | [15]

COc1ccc2c(c1OC)C(=O)O[C@@H]2[C@H]1c2cc3c(cc2CCN1C)OCO3
inactive: [1] | [2] | [3] | [4] | [5] | [6] | [7] | [8] | [16] | [9] | [17] | [11] | [12] | [18] | [13] | [14] | [15]

CCCCSP(=O)(SCCCC)SCCCC
inactive: [1] | [2] | [3] | [4] | [7] | [8] | [16] | [9] | [10] | [17] | [11] | [12] | [18] | [13] | [14] | [15]
